Experimental data taken from PubChem BioAssay.

assay: optical density change of DRC41 E. coli – strain DRC41, OD650, 24 h, E. coli filamentation project, primary screen (AID 1093);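 also: MC1000 strain lacking acrAB efflux and sulA so SOS filamentation is blocked; test concentration not given here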; settings: E. coli DRC41 growth, higher = more signal, called active from +8 up or from −8 down

z-score, inactive:
COCC(=C=CC[C@@H](O)c1ccccc1OCCO)C[C@@H](O)c1ccccn1 -0.224
COc1ccc([Si](C)(C)[C@H]2[C@H](CCO)O[C@@]3(C(=O)N(Cc4cccc(N5CCOC5=O)c4)c4ccccc43)[C@@H]2C)cc1 0.228
COC(=O)C(CC#Cc1ccc2c(c1)[C@]1(C(=O)N2)[C@H](C(=O)N2CCc3cc(OC)c(OC)cc3C2)[C@H]2C(=O)O[C@H](c3ccccc3)[C@H](c3ccccc3)N2[C@@H]1c1ccc(O)cc1)C(=O)OC 2.04
COc1ccc([Si](C)(C)[C@H]2[C@H](CCn3cc(CCO)nn3)O[C@@]3(C(=O)N(Cc4cccc(N5C(=O)c6cccc7cccc5c67)c4)c4ccccc43)[C@@H]2C)cc1 0.921
C[C@H]1ON(c2ccccc2)[C@@H](c2ccccc2)[C@@H]1C(=O)N1C(=O)OC[C@@H]1c1ccccc1 -0.0337
COc1ccc(C#Cc2ccc3c(c2)[C@]2(C(=O)N3)[C@H](C(=O)O)[C@H]3C(=O)O[C@H](c4ccccc4)[C@H](c4ccccc4)N3[C@@H]2c2ccc(OCCO)cc2)cc1 2.26
C=CCC(OC(C)=O)[C@@H]1[C@@H](N(Cc2ccc(-c3ccccc3)cc2)C(=O)Cc2ccc(OC)cc2)c2cc(OCCCO)ccc2N1C(=O)c1ccc(-c2ccccc2)cc1 (some centres undefined) 1.23
Cc1ccc(S[C@]2(C(=O)NCC(C)C)CC(=O)N(C3CCCCC3)[C@@H]2c2ccc(CO)cc2I)cc1 0.12
COC(=O)C(CC#Cc1ccc2c(c1)[C@]1(C(=O)N2)[C@H](c2ccc(OCCO)cc2)N2[C@H](c3ccccc3)[C@H](c3ccccc3)OC(=O)[C@H]2[C@@H]1C(=O)O)C(=O)OC 1.95
